# From ChEMBL document CHEMBL3988442, “University of Dundee, Small-Polar-MMV Screening Library” (2021)
# For some assays here: Measured potencies and affinities stand elsewhere.
# Assays:
# Set-up in all cases: scale not given: direction of the effect not stated beside the values
# [1] = biological target: Protein translocase subunit SecA (Escherichia coli (strain K12)) (UniProt P10408); experiment: Assay to Identify E. coli SecA ATPase Inhibitors; assay type: functional; conditions: 30 µM
# [2] = biological target: T1, Ubiquitin-activating enzyme e1, putative (Leishmania donovani (strain BPK282A1)) (UniProt E9BSI1); experiment: Leishmania donovani Ubiquitin Activating Enzyme (LdE1); assay type: functional; conditions: 30 µM
# T1 sequence (whole entry): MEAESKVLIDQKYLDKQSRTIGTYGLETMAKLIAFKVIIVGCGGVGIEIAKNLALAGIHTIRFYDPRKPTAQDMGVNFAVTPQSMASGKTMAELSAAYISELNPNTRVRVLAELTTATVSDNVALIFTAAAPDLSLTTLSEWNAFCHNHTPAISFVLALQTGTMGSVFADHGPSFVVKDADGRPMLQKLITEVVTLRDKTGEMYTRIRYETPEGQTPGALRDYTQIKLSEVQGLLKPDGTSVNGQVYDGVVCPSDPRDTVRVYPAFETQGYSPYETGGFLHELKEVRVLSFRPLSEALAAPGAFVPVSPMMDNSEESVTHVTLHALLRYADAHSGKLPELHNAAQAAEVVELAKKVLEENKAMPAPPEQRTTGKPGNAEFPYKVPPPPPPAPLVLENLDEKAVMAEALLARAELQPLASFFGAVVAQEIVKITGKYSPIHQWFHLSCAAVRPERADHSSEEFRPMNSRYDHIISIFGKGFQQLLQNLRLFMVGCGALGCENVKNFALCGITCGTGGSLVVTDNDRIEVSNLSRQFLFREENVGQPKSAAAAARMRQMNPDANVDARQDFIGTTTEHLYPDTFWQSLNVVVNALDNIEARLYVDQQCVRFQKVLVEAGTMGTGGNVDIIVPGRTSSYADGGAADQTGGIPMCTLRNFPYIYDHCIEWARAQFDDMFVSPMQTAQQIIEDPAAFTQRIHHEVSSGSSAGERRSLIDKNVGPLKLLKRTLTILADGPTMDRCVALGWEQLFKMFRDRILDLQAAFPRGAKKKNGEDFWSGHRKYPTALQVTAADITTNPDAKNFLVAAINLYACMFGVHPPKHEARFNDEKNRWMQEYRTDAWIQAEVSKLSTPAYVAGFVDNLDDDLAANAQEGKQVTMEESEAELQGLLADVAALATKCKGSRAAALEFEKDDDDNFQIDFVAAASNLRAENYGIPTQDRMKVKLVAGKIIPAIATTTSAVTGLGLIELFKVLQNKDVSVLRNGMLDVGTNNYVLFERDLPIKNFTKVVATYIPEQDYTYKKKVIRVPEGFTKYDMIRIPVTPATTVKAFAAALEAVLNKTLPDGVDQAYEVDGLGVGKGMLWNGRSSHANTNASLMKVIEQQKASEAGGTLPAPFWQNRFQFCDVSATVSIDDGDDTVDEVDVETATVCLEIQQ
# [3] = biological target: AMP-activated protein kinase, AMPK (Homo sapiens) (UniProt P54646+O43741+P54619+Q9UGJ0+Q9Y478+Q13131+Q9UGI9); experiment: AMP-dependent Kinase enzyme assay. An in vitro enzyme assay that detects ADP turnover that is directly proportional to AMPK activity. This uses naive AMPK that is activated during the assay with MK-8722; assay type: functional; conditions: 30 µM
# [4] = biological target: Sialic acid-binding Ig-like lectin 9 (Homo sapiens) (UniProt Q9Y336); experiment: Hs-Siglec9 ALPHAscreen SOP 20170721; conditions: 10 µM
# Trypanosoma cruzi = experiment: Trypanosoma cruzi phosphomannomutase and mannose-1-phosphate guanylyltransferase assay; assay type: functional; conditions: 10 µM
# [5] = biological target: T2, Arginase-2, mitochondrial (Homo sapiens) (UniProt P78540); experiment: in vitro enzyme assay to detect the production of urea directly proportional to the activity of Arginase II; assay type: functional; conditions: 33.3 µM; further: in the data most compounds retested in dose-response had high values
# T2 sequence (whole entry): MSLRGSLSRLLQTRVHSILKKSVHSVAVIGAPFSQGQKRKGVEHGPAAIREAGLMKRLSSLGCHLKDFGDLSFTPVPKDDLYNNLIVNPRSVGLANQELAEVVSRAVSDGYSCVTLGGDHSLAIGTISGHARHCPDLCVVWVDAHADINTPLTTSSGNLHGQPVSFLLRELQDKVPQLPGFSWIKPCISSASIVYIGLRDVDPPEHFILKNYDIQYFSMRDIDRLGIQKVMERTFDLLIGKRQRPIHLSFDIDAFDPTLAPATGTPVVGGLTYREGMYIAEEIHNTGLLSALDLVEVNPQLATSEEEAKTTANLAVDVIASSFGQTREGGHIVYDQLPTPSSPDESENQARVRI
# [6] = biological target: T3, Proteasome subunit beta (Trypanosoma cruzi) (UniProt O96673); experiment: Trypanosoma cruzi proteasome chymotrypsin-like activity (TcProtChymo) assay.; further: in the data most compounds retested in dose-response had high values; assay type: functional; conditions: 9.37 µM
# T3 sequence (whole entry): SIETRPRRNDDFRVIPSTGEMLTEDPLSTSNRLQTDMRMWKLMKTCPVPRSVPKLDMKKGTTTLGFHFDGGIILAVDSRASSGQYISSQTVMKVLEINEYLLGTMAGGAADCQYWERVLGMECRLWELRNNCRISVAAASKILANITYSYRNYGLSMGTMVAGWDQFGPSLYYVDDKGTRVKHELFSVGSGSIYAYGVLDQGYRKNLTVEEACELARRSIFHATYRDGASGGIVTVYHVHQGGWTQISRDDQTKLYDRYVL
# Homo sapiens = species on record: Homo sapiens; experiment: To identify inhibition of the IFN signalling (Jak-Stat) pathway via expression of an eGFP reporter gene under the control of an IFN-stimulated response element (ISRE) containing MxA promoter.; assay type: functional; conditions: 30 µM
# [7] = biological target: T4, Tyrosyl-tRNA synthetase, putative (Trypanosoma cruzi (strain CL Brener)) (UniProt Q4DSP6); experiment: Trypanosoma cruzi tyrosyl tRNA synthetase (TcYRS) _High Tyrosine SOP; assay type: functional; conditions: 30 µM; further: in the data most compounds retested in dose-response had high values
# T4 sequence (whole entry): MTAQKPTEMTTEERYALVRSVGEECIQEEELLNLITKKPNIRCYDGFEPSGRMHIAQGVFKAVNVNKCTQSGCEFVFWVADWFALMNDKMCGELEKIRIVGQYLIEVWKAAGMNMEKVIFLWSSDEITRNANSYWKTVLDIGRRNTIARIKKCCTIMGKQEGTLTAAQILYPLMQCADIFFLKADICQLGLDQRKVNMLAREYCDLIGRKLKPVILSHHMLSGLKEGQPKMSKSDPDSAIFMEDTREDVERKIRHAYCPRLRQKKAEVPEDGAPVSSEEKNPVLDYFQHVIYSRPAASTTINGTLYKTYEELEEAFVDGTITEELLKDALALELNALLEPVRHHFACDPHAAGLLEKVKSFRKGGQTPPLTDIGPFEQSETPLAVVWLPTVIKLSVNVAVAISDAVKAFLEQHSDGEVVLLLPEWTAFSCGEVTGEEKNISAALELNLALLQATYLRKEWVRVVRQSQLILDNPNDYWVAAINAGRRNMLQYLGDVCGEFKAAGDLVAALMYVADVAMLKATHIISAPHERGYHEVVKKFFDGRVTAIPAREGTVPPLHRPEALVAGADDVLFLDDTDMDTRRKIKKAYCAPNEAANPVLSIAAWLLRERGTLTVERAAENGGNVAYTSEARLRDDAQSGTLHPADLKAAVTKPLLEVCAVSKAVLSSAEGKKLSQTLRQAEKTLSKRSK
# [8] = biological target: T4, Tyrosyl-tRNA synthetase, putative (Trypanosoma cruzi (strain CL Brener)); experiment: Trypanosoma cruzi tyrosyl tRNA synthetase (TcYRS) SOP; assay type: functional; conditions: 30 µM
# [9] = biological target: Chromo domain-containing protein 1 (Saccharomyces cerevisiae (strain ATCC 204508 / S288c) (Baker's yeast)) (UniProt P32657); experiment: ScCHD-1 Enzyme Inhibition Assay; assay type: functional; conditions: 30 µM; further: in the data most compounds retested in dose-response had high values
# Chromo domain-containing protein 1 (Saccharomyces cerevisiae (strain ATCC 204508 / S288c) (Baker's yeast)), sequence (P32657 whole entry, the tested form may be a part): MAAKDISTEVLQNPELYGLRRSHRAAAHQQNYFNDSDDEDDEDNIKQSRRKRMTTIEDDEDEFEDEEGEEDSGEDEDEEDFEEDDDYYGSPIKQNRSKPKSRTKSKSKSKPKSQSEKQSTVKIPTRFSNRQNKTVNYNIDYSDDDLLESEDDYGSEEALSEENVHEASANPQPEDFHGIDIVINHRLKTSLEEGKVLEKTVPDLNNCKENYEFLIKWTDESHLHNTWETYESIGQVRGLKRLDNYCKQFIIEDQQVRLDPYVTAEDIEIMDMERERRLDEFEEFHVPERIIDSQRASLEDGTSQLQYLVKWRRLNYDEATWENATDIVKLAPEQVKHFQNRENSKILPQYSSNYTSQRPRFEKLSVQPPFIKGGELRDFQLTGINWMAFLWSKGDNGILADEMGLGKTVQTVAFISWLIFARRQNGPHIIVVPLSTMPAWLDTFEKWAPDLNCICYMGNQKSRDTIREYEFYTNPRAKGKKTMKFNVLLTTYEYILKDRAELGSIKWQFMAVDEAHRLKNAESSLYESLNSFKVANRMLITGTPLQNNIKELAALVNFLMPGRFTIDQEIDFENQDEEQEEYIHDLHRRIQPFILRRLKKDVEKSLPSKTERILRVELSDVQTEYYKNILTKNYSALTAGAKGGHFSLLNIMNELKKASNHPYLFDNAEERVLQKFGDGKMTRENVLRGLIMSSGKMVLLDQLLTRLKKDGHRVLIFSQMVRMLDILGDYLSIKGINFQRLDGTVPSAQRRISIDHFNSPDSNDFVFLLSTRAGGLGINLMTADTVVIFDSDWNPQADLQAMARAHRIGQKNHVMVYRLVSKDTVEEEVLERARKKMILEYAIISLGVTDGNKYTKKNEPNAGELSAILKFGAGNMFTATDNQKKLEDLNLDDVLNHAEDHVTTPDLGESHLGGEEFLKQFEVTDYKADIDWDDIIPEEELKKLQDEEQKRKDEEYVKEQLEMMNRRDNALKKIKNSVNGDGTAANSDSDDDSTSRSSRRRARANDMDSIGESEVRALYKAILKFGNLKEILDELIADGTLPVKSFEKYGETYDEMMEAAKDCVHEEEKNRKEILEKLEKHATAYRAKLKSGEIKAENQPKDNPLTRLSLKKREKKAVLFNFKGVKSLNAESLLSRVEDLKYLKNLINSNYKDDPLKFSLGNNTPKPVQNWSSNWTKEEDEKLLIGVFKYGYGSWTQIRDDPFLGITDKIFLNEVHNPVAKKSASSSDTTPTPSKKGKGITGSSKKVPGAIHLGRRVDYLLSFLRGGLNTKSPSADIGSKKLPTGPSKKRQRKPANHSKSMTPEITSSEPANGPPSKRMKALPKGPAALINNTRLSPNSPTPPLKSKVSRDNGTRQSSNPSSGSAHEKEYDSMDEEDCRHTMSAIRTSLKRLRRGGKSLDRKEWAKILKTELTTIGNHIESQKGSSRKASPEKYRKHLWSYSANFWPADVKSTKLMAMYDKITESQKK
# Sialic acid-binding Ig-like lectin 9 (Homo sapiens), sequence (Q9Y336 whole entry): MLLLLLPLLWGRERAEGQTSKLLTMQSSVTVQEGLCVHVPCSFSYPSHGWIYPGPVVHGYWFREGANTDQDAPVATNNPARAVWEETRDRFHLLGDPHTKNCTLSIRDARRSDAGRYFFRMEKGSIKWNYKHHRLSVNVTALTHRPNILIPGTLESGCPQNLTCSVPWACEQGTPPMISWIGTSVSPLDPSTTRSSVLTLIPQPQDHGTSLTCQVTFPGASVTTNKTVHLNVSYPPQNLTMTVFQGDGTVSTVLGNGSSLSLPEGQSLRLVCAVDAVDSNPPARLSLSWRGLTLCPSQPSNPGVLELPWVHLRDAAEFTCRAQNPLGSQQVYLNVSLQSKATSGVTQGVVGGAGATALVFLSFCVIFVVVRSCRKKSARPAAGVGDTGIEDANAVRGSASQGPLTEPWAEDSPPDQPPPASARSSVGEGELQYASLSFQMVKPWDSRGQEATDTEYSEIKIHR
# Protein translocase subunit SecA (Escherichia coli (strain K12)), sequence (P10408 whole entry): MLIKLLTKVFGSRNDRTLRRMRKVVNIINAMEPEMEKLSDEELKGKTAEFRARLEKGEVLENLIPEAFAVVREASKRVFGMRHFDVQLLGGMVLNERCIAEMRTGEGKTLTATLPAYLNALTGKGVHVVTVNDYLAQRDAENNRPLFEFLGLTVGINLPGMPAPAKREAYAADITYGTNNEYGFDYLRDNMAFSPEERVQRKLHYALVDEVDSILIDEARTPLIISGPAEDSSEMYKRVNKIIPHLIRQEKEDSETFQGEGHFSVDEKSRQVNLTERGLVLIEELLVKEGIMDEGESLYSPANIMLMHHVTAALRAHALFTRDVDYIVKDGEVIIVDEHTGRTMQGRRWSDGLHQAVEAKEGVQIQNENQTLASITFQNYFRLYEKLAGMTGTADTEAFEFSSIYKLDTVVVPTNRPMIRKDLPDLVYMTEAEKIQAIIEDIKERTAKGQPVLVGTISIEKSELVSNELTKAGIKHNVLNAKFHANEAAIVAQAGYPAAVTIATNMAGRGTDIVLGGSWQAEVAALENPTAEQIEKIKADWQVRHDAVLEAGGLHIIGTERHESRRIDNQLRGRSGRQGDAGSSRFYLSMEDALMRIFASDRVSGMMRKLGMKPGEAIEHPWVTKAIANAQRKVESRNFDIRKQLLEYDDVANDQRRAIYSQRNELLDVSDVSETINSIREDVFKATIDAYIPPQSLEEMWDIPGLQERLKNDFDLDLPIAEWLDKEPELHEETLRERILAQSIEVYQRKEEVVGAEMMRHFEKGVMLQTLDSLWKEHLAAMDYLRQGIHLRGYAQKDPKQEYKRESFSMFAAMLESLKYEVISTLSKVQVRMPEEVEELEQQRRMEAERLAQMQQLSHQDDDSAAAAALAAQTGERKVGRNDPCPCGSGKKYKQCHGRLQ
Structure (SMILES),Percent Effect [1],Percent Effect [2],Percent Effect [3],Percent Effect [4],Percent Effect (Trypanosoma cruzi),Percent Effect [5],Percent Effect [6],Percent Effect (Homo sapiens),Percent Effect [7],Percent Effect [8],Percent Effect [9]
CS(=O)(=O)N1CCOCC2(CCN(C(=O)c3cccnc3)CC2)C1,0.0699%,2.74%,2.01%,-0.0941%,2.78%,4.79%,9.33%,-18.8%,0%,3.7%,-3.11%
Cn1cc(-c2nc(CN3CCN(CCO)CC3)cs2)cn1,0.128%,15.8%,4.54%,-2.39%,-0.376%,-1.53%,21.9%,17%,9.31%,19.5%,-10.9%
Cc1cnn(CC2CCCN2Cc2nnsc2Cl)c1 (configuration not stated),-4.93%,0%,-0.946%,-0.665%,-3.68%,-2.66%,0.573%,28.5%,2.46%,-3.8%,3.6%
COc1cccc(N2CCN(C(=O)C(O)c3cccc(Cl)c3)CC2=O)c1 (configuration not stated),0.76%,10.8%,-5.94%,-2.7%,-3.48%,-1.91%,11.2%,22.3%,4.76%,0%,-1.09%
CNC(=O)NC(=O)CN1CCC(c2c[nH]c3ccc(OC)cc23)CC1,-5.27%,10.7%,-5.74%,22.2%,0.292%,4.69%,12.4%,7.02%,9.29%,18.5%,-8.18%
CNC(=O)[C@@]12CCO[C@@H]1CCN(S(=O)(=O)c1cccc(C)c1)C2,-2.33%,10.8%,2.22%,0.794%,3.23%,7.96%,9.96%,11.1%,1.08%,12.8%,-1.83%
COC(=O)C(c1cc(F)ccc1F)N(C)C(=O)c1ccnc(C)n1 (configuration not stated),-4.44%,-46.8%,8.88%,3.63%,-2.77%,0.645%,1.72%,18.2%,7.29%,15.2%,-3.25%
O=c1[nH]c(CN(Cc2ccco2)C2CCCC2)nc2ccccc12,-2.15%,18.2%,7.19%,1.72%,3.75%,0.712%,10.5%,26.1%,8.74%,24.4%,-9.34%
CN(C)CCCNC(=O)CNC(=O)N1CCc2c([nH]c3ccccc23)C1,-6.34%,-1.33%,20.1%,-2.5%,-2.16%,-10.4%,9.06%,13.6%,1.06%,-5.13%,-6.13%
CC(C)CN1Cc2c(C(=O)N(C)C)ncn2-c2ccccc2S1(=O)=O,-3.52%,5.41%,-2.12%,-3.11%,-2.83%,0.319%,11.6%,-4.16%,3.24%,15.4%,0.625%
CCCC(=O)NCc1cc(Br)c(OC)c(OC)c1,-2.9%,8%,-3.19%,14.4%,6.72%,15.6%,5.41%,25.5%,2.73%,13.6%,-8.52%
Cc1ccc(NC2CCN(C(=O)COCC(F)(F)F)CC2)nn1,-6.28%,6.33%,-2.75%,3.15%,-1.95%,-2.37%,10.1%,12.1%,2.08%,2.53%,3.78%
O=C(COc1cccc(Br)c1)N1CCN(c2nccs2)CC1,-4.01%,18.7%,3.31%,10.4%,4.58%,47.4%,19.4%,26.2%,3.83%,16.1%,84.6%
CN(CC(=O)N1CCCC1Cn1cccn1)C1CC1 (configuration not stated),-4.84%,10.1%,-1.88%,13.2%,1.04%,0%,-0.0819%,3.19%,1.48%,8.86%,-3.87%
Cc1nn2c(N3CCC(O)CC3)cc(-c3ccccc3)nc2c1C,-3.77%,5.48%,-0.844%,1.98%,-3.57%,-3.99%,11%,16%,5.21%,13.6%,-5.15%
CCn1cc(CN2CCCn3nc(CCC(=O)NCCO)cc3C2)cn1,-3.01%,5.2%,13.5%,4.51%,-5.41%,0%,19.8%,-0.55%,4.3%,8.64%,0.629%
Cc1nnc(CN2CCN(CC(O)c3cccc(F)c3)CC2)n1C (configuration not stated),-3.94%,15.6%,-3.28%,3.58%,2.64%,0.632%,8.33%,14%,3.81%,11.8%,-20.7%
Cc1cnn(CCC(=O)N2CCC(Nc3cccnn3)CC2)c1,-6.66%,5.41%,1.21%,3.62%,-5%,-2%,-3.6%,16.4%,0.493%,-8.64%,2.32%
CCc1nc(C2CCCN2CC(=O)Nc2nncs2)no1 (configuration not stated),-3.67%,5.2%,-3.54%,12.8%,3.37%,-3.2%,2.53%,12.1%,10.7%,21.9%,-9.06%
CCn1cc(C(=O)NC2CCN(S(C)(=O)=O)CC2)c2ccccc21,-3.22%,16.2%,-3.16%,22.3%,4.01%,0.248%,5.41%,6.18%,2.15%,16.1%,-6.57%
c1cnn(CC2CN(CC3CCCC3)CCO2)c1 (configuration not stated),-5.26%,3.8%,-0.822%,1.53%,0.308%,0.645%,10.6%,-2.54%,5.21%,-15.2%,-17.2%
CCn1cc(CN2CCCN(C(=O)CCCn3cncn3)CC2)cn1,-2.76%,0%,7.06%,6.78%,5.43%,1.42%,5.91%,17.2%,4.85%,14.6%,-6.03%
